Measured values reported in ChEMBL document CHEMBL3988442, “University of Dundee, Small-Polar-MMV Screening Library” (2021).

Target: AMP-activated protein kinase, AMPK (Homo sapiens) (UniProt P54646+O43741+P54619+Q9UGJ0+Q9Y478+Q13131+Q9UGI9)
Assay: AMP-dependent Kinase enzyme assay. An in vitro enzyme assay that detects ADP turnover that is directly proportional to AMPK activity. This uses naive AMPK that is activated during the assay with MK-8722
Type: functional
Set-up: scale not given: direction of the effect not stated beside the values
Settings: 30 µM

| SMILES | Percent Effect |
| --- | --- |
| CCOCCC(=O)Nc1cccc(Cl)c1COC | -0.185% |
| CCC(Nc1ccc(CCN2CCCCC2)cc1)C(N)=O (centres undefined) | -12.9% |
| COC(=O)C(NC(=O)c1ccc(C)cc1C)c1cccnc1 (centres undefined) | 2.32% |
| CCc1ocnc1C(=O)N1CCC2(CCCN(CC(C)(C)C)C2=O)C1 (centres undefined) | 9.83% |
| CN(Cc1n[nH]c2c1CCCCC2)C(=O)c1cc(-c2cccn2C)n[nH]1 | 12.8% |
| COC(=O)c1ccc(Cn2cccc(C(F)(F)F)c2=O)c(OC)c1 | 6.82% |
| COCC1CCN(C(C(=O)O)c2c(F)cccc2OC(C)C)CC1 (centres undefined) | 5.46% |
| Cc1cnc(C(=O)N2CCN(c3ncc4c(n3)CCOC4)CC2)cn1 | 15.1% |
| Cc1cc(-n2cccn2)ccc1CN1C[C@@H](CN(C)C)[C@@H](CO)C1 | -2% |
| O=C(NCc1ccc(Br)c(F)c1)Nc1cn[nH]c1 | -0.537% |
| O=C(NCCC1CN(C2CCCC2)CCO1)c1cc(=O)[nH]c(=O)[nH]1 (centres undefined) | -0.888% |
| Cc1cc(CNC2(CO)CCOCC2)ccc1Br | 5.13% |
| Cc1c(C(=O)NCC(C)(C)S(C)(=O)=O)cccc1-c1ccccn1 | 11.1% |
| COC(=O)CC1CCCCN1CC(=O)NCCc1ccc(F)cc1 (centres undefined) | 6.06% |
| CC(=O)Nc1ccc(CNC(=O)CNCc2sc(C)nc2C)cc1 | 3.71% |
| CCC(CN1CCCC1)n1cncc1-c1cnn(-c2ccc(F)cc2)c1 (centres undefined) | 12.9% |
| COc1cc(C)c(S(=O)(=O)CC(=O)N(C)C2CC2)cc1OC | 2.73% |
| CCN1CCCC(NC(=O)c2ccc(C)[nH]c2=O)C1 (centres undefined) | -5.78% |
| CN1CCC(NC(=O)c2cc(F)cc(Cl)c2O)C1=O (centres undefined) | 11.4% |
| COc1ccc(CCC(=O)N2CCN(c3nc(C)ns3)CC2)cc1 | -3.26% |

| SMILES | Percent Effect |
| --- | --- |
| COc1cc(CN2CCC(COCc3ccccc3)CC2)cc(OC)c1 | 0.75% |
| CS(=O)(=O)N1CCC(CNc2cc(Cl)ccc2C#N)CC1 | 7.86% |
| Cc1ccc(CNC(CCO)C2CCCCC2)nc1 (centres undefined) | 2.17% |
| O=C1CCC2(CCNCC2)CN1Cc1nncn1CCc1ccccc1 | 14.9% |
| COCCCNC(=O)Nc1c(C)cccc1C(C)C | 7.47% |
| CCC(CC)C(=O)N1CCC2(CC1)c1ccccc1[C@@H](OC)[C@@H]2O | 14% |
| CCSCc1cccc(NCc2cccnc2)c1 | 5.73% |
| NS(=O)(=O)c1ccc(N2CCN(CCCc3cn[nH]c3)CC2)cc1 | -5.73% |
| CCN(CC)C(CNC(=O)c1ccc(-n2cncn2)cc1)c1ccsc1 (centres undefined) | -4.43% |
| Cc1nonc1CN(C)c1nc(-c2ccco2)nc2c1CCN(C)CC2 | 4.86% |
| Cc1nc(CC(C)C)cc(C(=O)N2C[C@@H](N(C)C)[C@H](C(C)C)C2)n1 | -4.31% |
| CC(C)c1noc(C(C)N2CCC(c3nc4ccccc4[nH]3)CC2)n1 (centres undefined) | 0.872% |
| CC(C)c1nnc(C2CCN(CC(=O)Nc3cccnc3)CC2)o1 | -5.27% |
| CCn1c(C2CCNCC2)nn(CCn2ccc(C)n2)c1=O | 5.45% |
| CC(C)(C)c1noc(CCCC(=O)N2CCNC(=O)C2)n1 | -8.74% |
| C[C@@H]1CN(C(=O)C2(Cn3cccn3)CC2)C[C@@]1(O)C1CCC1 | 5.58% |
| CC(=O)N1CCCN(C(=O)NC(C)Cn2ccnc2)CC1 (centres undefined) | -5.96% |
| CCN(C(=O)Cn1cc(Cl)cn1)c1ccccc1 | -10.4% |
| CC(C)n1ccnc1CNC(=O)c1cccc(CCC(C)(C)O)c1 | 6.45% |
